Laboratory results: PubChem BioAssay (NCATS)
Records with an inconclusive call do not appear. Active and inactive are the calls of the source. Unless noted, calls follow the shape of the dose curve; as a rule, active = well fitted curve in the direction sought with a large enough effect; inconclusive = small, poorly fitted or top-dose-only effect, or another doubt; inactive = no such curve, though single readings can be large; an effect the other way counts as inactive or inconclusive.

What was measured:
Es-2 = assay: Primary qHTS to identify gynecologic anti-cancer compounds using libraries of approved drugs and bioactive compounds (AID 1345084); conditions: Gynecologic cancer cell panel viability, ATPlite luminescence, 48 h; series mostly up to 57.5 µM; also: nearly all actives have a fitted effect of over 55% in size; also: potency is read from the fitted curve at half-maximal effect; as to activity change, negative = cytotoxicity: % is scaled to controls: 0 for no effect and ±100 for the full control effect
Summary of the method: (§1)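 Cytotoxicity screen measuring ATP content by luciferase luminescence. Each compound is applied at five concentrations for 48 h at 37 C with 5% CO2.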

HeLa = assay: as above; conditions: Gynecologic cancer cell panel viability, ATPlite luminescence, 48 h; series mostly up to 57.5 µM
Summary of the method: as §1

Hek293T = assay: as above; conditions: Gynecologic cancer cell panel viability, ATPlite luminescence, 48 h, control line for the selectivity index; series mostly up to 57.5 µM
Summary of the method: as §1

JEG-3 = assay: as above; conditions: Gynecologic cancer cell panel viability, ATPlite luminescence, 48 h; series mostly up to 57.5 µM
Summary of the method: as §1

OV90 = assay: as above; conditions: Gynecologic cancer cell panel viability, ATPlite luminescence, 48 h; series mostly up to 57.5 µM
Summary of the method: as §1

PA-1 = assay: as above; conditions: Gynecologic cancer cell panel viability, ATPlite luminescence, 48 h; series mostly up to 57.5 µM
Summary of the method: as §1

SKOV3 = assay: as above; conditions: Gynecologic cancer cell panel viability, ATPlite luminescence, 48 h; series mostly up to 57.5 µM
Summary of the method: as §1

Tov-21-G = assay: as above; conditions: Gynecologic cancer cell panel viability, ATPlite luminescence, 48 h; series mostly up to 57.5 µM
Summary of the method: as §1

Tov112D = assay: as above; conditions: Gynecologic cancer cell panel viability, ATPlite luminescence, 48 h; series mostly up to 57.5 µM
Summary of the method: as §1

[1] = Drug repurposing screens with cells derived from glioblastoma tumor samples (AID 1345199); conditions: GBM patient neurospheres viability, ATP luminescence, 48 h; also: nearly all actives have a fitted effect of over 40% in size; also: potency is read from the fitted curve at half-maximal effect; as to activity, negative = cell killing: % is scaled to controls: 0 for no effect and ±100 for the full control effect
Summary of the method: (§2)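 Four patient lines of CD133+ GBM neurospheres were screened at several concentrations; hits were retested in those lines plus three slower-growing GBM lines, using 48-hour treatment and ATP-based viability.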

astro = assay: as above; conditions: viability, ATP luminescence, 48 h; series mostly up to 45.9 µM
Summary of the method: as §2

[2] = qHTS assay to identify inhibitors of the type 1 interferon - major histocompatibility complex class I in skeletal muscle: Counter screen cell viability and HiBit confirmation (AID 1347412); conditions: iHSKM muscle cells + IFN-b, HiBiT or CellTiter-Glo, 24 h; Potency: HiBiT; Viability, at 45.9 µM (top of the series); also: % is scaled to controls: 0 for no effect and ±100 for the full control effect; nearly all actives have a fitted effect of over 60% in size
Summary of the method: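 Myoblasts (C25cl48, HLA-B HiBiT) seeded in medium without dexamethasone, IFN-b 4 ng/ml added except unstimulated columns; 1 hr later compounds pinned (12-pt 1:3, top 46 uM final). Incubated 24 hrs, lysed 10 min, luminescence measured.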

[3] = biological target: Nuclear receptor subfamily 1 group I member 2 (Rattus norvegicus) (UniProt Q9R1A7); assay: qHTS assay for small molecule activators of the rat pregnane X receptor (rPXR) signaling pathway (AID 651751; call rule not given here; also: 0% is about no effect); conditions: rPXR reporter cells, luciferase (One-Glo), 24 h
Chain of Nuclear receptor subfamily 1 group I member 2 (Rattus norvegicus) (Q9R1A7 whole entry, looked up): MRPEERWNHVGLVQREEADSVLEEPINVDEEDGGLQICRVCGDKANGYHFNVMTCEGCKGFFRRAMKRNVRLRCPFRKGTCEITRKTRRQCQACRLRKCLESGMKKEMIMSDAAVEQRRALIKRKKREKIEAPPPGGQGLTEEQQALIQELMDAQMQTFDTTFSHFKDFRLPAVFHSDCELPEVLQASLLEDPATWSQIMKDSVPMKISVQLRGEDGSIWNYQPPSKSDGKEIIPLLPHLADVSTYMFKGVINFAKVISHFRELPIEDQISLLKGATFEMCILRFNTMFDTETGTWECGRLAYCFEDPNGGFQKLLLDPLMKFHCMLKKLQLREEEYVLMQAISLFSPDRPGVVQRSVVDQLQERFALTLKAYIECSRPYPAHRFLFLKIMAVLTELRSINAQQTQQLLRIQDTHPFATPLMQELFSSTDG

[4] = qHTS assay for small molecule activators of the human pregnane X receptor (PXR) signaling pathway (AID 720659; call rule not given here; also: 0% is about no effect)
[5] = at 45.9 µM (top of the series), tumour line B
[6] = at 45.9 µM (top of the series), tumour line D
[7] = at 46 µM (top of the series), tumour line A
[8] = at 46.1 µM (top of the series), tumour line C
[9] = at 20 µM (top of the series), tumour line C
[10] = at 21.2 µM (top of the series), tumour line B
[11] = at 21.2 µM (top of the series), tumour line D

CC1CCc2c(N3CCC(O)CC3)c(F)cc3c(=O)c(C(=O)O)cn1c23 (centres undefined)
inactive: Potency (Es-2) | Potency (HeLa) | Potency (Hek293T) | Potency (JEG-3) | Potency (OV90) | Potency (PA-1) | Potency (SKOV3) | Potency (Tov-21-G) | Potency (Tov112D) | activity, negative = cell killing [1, 5] 9.87% | activity, negative = cell killing [1, 6] -25.4% | activity, negative = cell killing [1, 7] -14.1% | activity, negative = cell killing [1, 8] -16% | Potency (astro)

O=S(c1cc(Cl)cc(Cl)c1O)c1cc(Cl)cc(Cl)c1O
active: Potency ([1]; tumour line A) 28.2 µM
inactive: Potency (Es-2) | Potency (HeLa) | Potency (Hek293T) | Potency (JEG-3) | Potency (OV90) | Potency (PA-1) | Potency (SKOV3) | Potency (Tov-21-G) | Potency (Tov112D) | activity, negative = cell killing [1, 5] -23.8% | activity, negative = cell killing [1, 6] -25% | activity, negative = cell killing [1, 8] -26.7%

Cc1c(-c2ccccc2)oc2c(C(=O)OCCN3CCCCC3)cccc2c1=O
inactive: Potency (Es-2) | Potency (HeLa) | Potency (Hek293T) | Potency (JEG-3) | Potency (OV90) | Potency (PA-1) | Potency (SKOV3) | Potency (Tov-21-G) | Potency (Tov112D) | activity, negative = cell killing [1, 9] 10.4% | activity, negative = cell killing [1, 10] -10.2% | activity, negative = cell killing [1, 11] -18.3% | activity, negative = cell killing ([1]; at 21.3 µM (top of the series), tumour line A) -8.03% | Potency (astro)

N/C(=N\N=C\c1ccc(Cl)cc1)N/N=C/c1ccc(Cl)cc1
inactive: Potency (Es-2) | Potency (HeLa) | Potency (Hek293T) | Potency (JEG-3) | Potency (OV90) | Potency (PA-1) | Potency (Tov-21-G) | Potency (Tov112D)
active: Potency (SKOV3) 31.6 µM

Cc1ncc(CO)c(C=O)c1O
inactive: Potency (Es-2) | Potency (HeLa) | Potency (Hek293T) | Potency (JEG-3) | Potency (OV90) | Potency (PA-1) | Potency (SKOV3) | Potency (Tov-21-G) | Potency (Tov112D) | activity, negative = cell killing [1, 5] 6.81% | activity, negative = cell killing [1, 6] -6.02% | activity, negative = cell killing [1, 7] -26.4% | activity, negative = cell killing [1, 8] 7.46% | Potency (astro)

CC(=O)Nc1ccc(CC(=O)O)cc1
inactive: Potency (Es-2) | Potency (HeLa) | Potency (Hek293T) | Potency (JEG-3) | Potency (OV90) | Potency (PA-1) | Potency (SKOV3) | Potency (Tov-21-G) | Potency (Tov112D) | activity, negative = cell killing [1, 5] 0.59% | activity, negative = cell killing [1, 6] -5.02% | activity, negative = cell killing [1, 7] -20.1% | activity, negative = cell killing [1, 8] 3.56% | Potency (astro)

CCN[C@@H]1C[C@H](N)[C@@H](OC2OC(CN)=CCC2N)[C@H](O)[C@H]1O[C@H]1OC[C@](C)(O)[C@H](NC)[C@H]1O (some centres undefined)
inactive: activity change, negative = cytotoxicity (Es-2) 9.29% [at 0.462 µM] | activity change, negative = cytotoxicity (HeLa) 15.4% [at 0.462 µM] | activity change, negative = cytotoxicity (Hek293T) 3.5% [at 0.462 µM] | activity change, negative = cytotoxicity (JEG-3) 13.2% [at 0.462 µM] | activity change, negative = cytotoxicity (OV90) -4.98% [at 0.462 µM] | activity change, negative = cytotoxicity (PA-1) 0.807% [at 0.462 µM] | activity change, negative = cytotoxicity (SKOV3) -8.65% [at 0.462 µM] | activity change, negative = cytotoxicity (Tov-21-G) 7.74% [at 0.462 µM] | activity change, negative = cytotoxicity (Tov112D) -3.87% [at 0.462 µM] | activity, negative = cell killing [1, 5] -4.35% | activity, negative = cell killing [1, 6] 14.1% | activity, negative = cell killing [1, 7] -22.3% | activity, negative = cell killing [1, 8] -13.2% | Potency (astro)

CC1=C(C(=O)O)N2C(=O)[C@@H](NC(=O)[C@H](N)c3ccccc3)[C@H]2SC1
inactive: Potency (Es-2) | Potency (HeLa) | Potency (Hek293T) | Potency (JEG-3) | Potency (OV90) | Potency (PA-1) | Potency (SKOV3) | Potency (Tov-21-G) | Potency (Tov112D) | activity, negative = cell killing [1, 5] -0.246% | activity, negative = cell killing [1, 6] -6.88% | activity, negative = cell killing [1, 7] -19.6% | activity, negative = cell killing [1, 8] -1.45% | Potency (astro) | Potency [2]

O=C(O)CCNC(=O)c1ccccc1
inactive: Potency (Es-2) | Potency (HeLa) | Potency (Hek293T) | Potency (JEG-3) | Potency (OV90) | Potency (PA-1) | Potency (SKOV3) | Potency (Tov-21-G) | Potency (Tov112D) | activity, negative = cell killing [1, 5] -3.69% | activity, negative = cell killing [1, 6] -10.8% | activity, negative = cell killing [1, 7] -25.4% | activity, negative = cell killing [1, 8] -11.5% | Potency (astro)

CCOC(=O)Nc1ccc2c(c1)N(C(=O)CCN1CCOCC1)c1ccccc1S2
inactive: Potency (Es-2) | Potency (HeLa) | Potency (Hek293T) | Potency (JEG-3) | Potency (OV90) | Potency (PA-1) | Potency (SKOV3) | Potency (Tov-21-G) | Potency (Tov112D) | activity, negative = cell killing [1, 9] -16.1% | activity, negative = cell killing [1, 10] -11.1% | activity, negative = cell killing [1, 11] -19.6% | Potency (astro)

OC[C@H]1O[C@@H]2O[C@H]3[C@H](O)[C@@H](O)[C@@H](O[C@H]4[C@H](O)[C@@H](O)[C@@H](O[C@H]5[C@H](O)[C@@H](O)[C@@H](O[C@H]6[C@H](O)[C@@H](O)[C@@H](O[C@H]7[C@H](O)[C@@H](O)[C@@H](O[C@H]8[C@H](O)[C@@H](O)[C@@H](O[C@H]1[C@H](O)[C@H]2O)O[C@@H]8CO)O[C@@H]7CO)O[C@@H]6CO)O[C@@H]5CO)O[C@@H]4CO)O[C@@H]3CO
inactive: Potency (Es-2) | Potency (HeLa) | Potency (Hek293T) | Potency (JEG-3) | Potency (OV90) | Potency (PA-1) | Potency (SKOV3) | Potency (Tov-21-G) | Potency (Tov112D) | activity, negative = cell killing [1, 5] -11.6% | activity, negative = cell killing [1, 6] 5.3% | activity, negative = cell killing [1, 7] -16.2% | activity, negative = cell killing [1, 8] -14.8% | Potency (astro) | max response [3] -1.43% | outcome [4]

Nc1ccc(S(=O)(=O)Nc2cnc3ccccc3n2)cc1
inactive: Potency (Es-2) | Potency (HeLa) | Potency (Hek293T) | Potency (JEG-3) | Potency (OV90) | Potency (PA-1) | Potency (SKOV3) | Potency (Tov-21-G) | Potency (Tov112D) | activity, negative = cell killing [1, 5] 0.475% | activity, negative = cell killing [1, 6] 3.34% | activity, negative = cell killing [1, 7] -15.8% | activity, negative = cell killing [1, 8] 4.45% | Potency (astro)

CCCCCCCCCCCCCC(=O)OC(C)C
inactive: Potency (Es-2) | Potency (HeLa) | Potency (Hek293T) | Potency (JEG-3) | Potency (OV90) | Potency (PA-1) | Potency (SKOV3) | Potency (Tov-21-G) | Potency (Tov112D) | activity, negative = cell killing [1, 5] 8.22% | activity, negative = cell killing [1, 6] -15.3% | activity, negative = cell killing [1, 7] -17.4% | activity, negative = cell killing [1, 8] 3.73% | Potency (astro) | max response [3] 2.24% | outcome [4]

COc1cc(O)c(C(=O)c2ccccc2)cc1S(=O)(=O)O
inactive: Potency (Es-2) | Potency (HeLa) | Potency (Hek293T) | Potency (JEG-3) | Potency (OV90) | Potency (PA-1) | Potency (SKOV3) | Potency (Tov-21-G) | Potency (Tov112D) | activity, negative = cell killing [1, 5] -4.01% | activity, negative = cell killing [1, 6] -5.06% | activity, negative = cell killing [1, 7] -20.9% | activity, negative = cell killing [1, 8] 6.07% | Potency (astro)
